{"source": "PubChem BioAssay (NCI)", "note": "About 83,000 compounds went through this panel and 20% of them were active in at least one assay; those are over-represented in the sample as a whole.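 96-well plates, one dose, 48 hours. Percent growth reported; active if below 10.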 A number with no mark means an inactive call. Calls of active or inactive are those of the source.", "data": [{"test_system": "SNB-75 CNS", "assay": "NCI-60 one-dose screen, 48 h (100 = growth as untreated, 0 = no growth, -100 = all killed)", "details": "10 µM unless noted", "procedure": "Growth inhibition of the SNB-75 human tumor cell line is measured as a screen for anti-cancer activity. Cells are grown in 96 well plates and exposed to the test compound for 48 hours. Compounds are tested at a single concentration, which is 10^-5 M for most compounds. The reported endpoint is percent growth (GI% or GIPRCNT), where numbers from 0 - 100% represent growth inhibition, and numbers from -100% - 0 represent cell death. For example, a value of 40 represents 60% growth inhibition. A value of 0 means no net growth occurred over the course of the experiment. A value of -40 indicates 40% of cells at the beginning of the experiment died by the end of the experiment. A value of -100 means all cells are dead at the end of the experiment.\nNCI-60 Human Tumor Cell Lines Screen was performed using the standard one-dose NCI protocol, which is described in more detail at https://dtp.cancer.gov/discovery_development/nci-60/default.htm.\nCompounds with GIPRCNT values below 10 were considered active. Activity score was based on GIPRCNT using the following formula: […]\nScore is 0 for GIPRCNT values of 100 or above, 50 for GIPRCNT values of 0, and 100 for GIPRCNT values of -100.", "values": [{"smiles": "NC(=O)c1c(NC(=O)c2ccccc2C(F)(F)F)sc2c1CCC(=O)C2", "growth": "44.8%"}, {"smiles": "CN1CCN(c2ccc(/C=N/Nc3nc4ccccc4c(=O)n3-c3ccccc3)cc2)CC1", "growth": "95.5%"}, {"smiles": "CCn1c2ccccc2c2cc(-n3nncc3-c3ccccc3)ccc21", "growth": "27.4%"}, {"smiles": "CCN(CC)c1ccc(NC2=C(Cl)C(=O)c3nc(C)ccc3C2=O)cc1", "growth": "126%"}, {"smiles": "CC(=O)c1cc(C(=O)N2c3ccccc3Sc3ccccc32)n2ccc3ccccc3c12", "growth": "34.6%"}, {"smiles": "C#CCOC(=O)[C@@H]1CCCN1CC#C", "growth": "77.8%"}, {"smiles": "COc1ccc(-c2nc3ccc(-c4nnc(SCC(=O)Nc5ccc(C(=O)/C=C/c6ccc(Cl)cc6)cc5)o4)cc3[nH]2)cc1", "growth": "94.7%"}, {"smiles": "N#Cc1cccc(CN2CCC3=C(C2)C(=O)N(Cc2ccc(Cl)cc2)C2=NCCCN23)c1", "growth": "68%"}, {"smiles": "Cc1[nH]c(C(=O)Nc2ccccc2OCc2cccc(C(=O)N3CCC[C@@H](N)C3)c2)c(Cl)c1Cl", "growth": "-96.3% (active)"}, {"smiles": "N#Cc1cnc2ccc(-c3cnc(N)nc3)cc2c1N1CCc2cc(F)c(Cl)cc21", "growth": "19.1%"}, {"smiles": "CC(C)(C)n1nnnc1C(Nc1cccc2c1OCO2)c1cc2cccc3ccc4cccc1c4c32", "note": "(stereo not given)", "growth": "115%"}, {"smiles": "Nc1nc(-c2cccc([N+](=O)[O-])c2)c(N=Nc2ccc(Br)cc2)s1", "growth": "-27.9% (active)"}, {"smiles": "Nc1ncc(-c2ccc3ncnc(N4CCc5cc(F)c(Cl)cc54)c3c2)cn1", "growth": "-32.2% (active)"}, {"smiles": "O=C(NNc1nc2cc(F)ccc2n2c(CN3CCCC3)ccc12)c1cnccn1", "growth": "65%"}, {"smiles": "CC(=O)Nc1cccc(Nc2nc(N[C@H](C)c3ccccc3)c3ccccc3n2)c1", "growth": "30.6%"}, {"smiles": "COc1cc2c(cc1OC)C(Sc1ccc(F)cc1)c1c(nc(N)c(C#N)c1N)O2", "note": "(stereo not given)", "growth": "52.9%"}, {"smiles": "CCOC(=O)C1=NNC(c2ccc(Cl)cc2)C1C(=O)N1C(=S)NC(=O)C1CC(C)C", "note": "(stereo not given)", "growth": "100%"}, {"smiles": "C#CCn1cccc1CNc1ccc(OC)cc1", "growth": "-79.9% (active)"}, {"smiles": "Cc1ccc(S(=O)(=O)N(CC[C@@H]2C[C@H]2c2cc3ccccc3o2)S(=O)(=O)c2ccc(C)cc2)cc1", "growth": "89%"}, {"smiles": "N#Cc1c(-c2cccs2)cc(-c2cnccn2)nc1SCC(=O)c1ccc(F)cc1", "growth": "58.5%"}, {"smiles": "O=S(=O)(NCCCNc1nccc(-c2[nH]c(-c3ccccc3)nc2-c2ccc(Cl)c(O)c2)n1)c1ccc(Br)cc1", "growth": "73.6%"}, {"smiles": "CCOc1cccc(-c2nc3sccn3c2-c2ccnc(S(C)(=O)=O)n2)c1", "growth": "98.4%"}, {"smiles": "O=C1CCCc2nc(Nc3ccc(S(=O)(=O)Nc4ccc([N+](=O)[O-])cc4)cc3)ncc21", "growth": "92.6%"}, {"smiles": "CCCCCc1ccc(S(=O)(=O)Nc2cccc(-c3csc(NC(=O)CCCCCN4CCN(C)CC4)n3)c2)cc1", "growth": "85.9%"}, {"smiles": "NS(=O)(=O)c1ccc(Nc2nc(N/N=C/c3ccc(Cl)cc3)nc(Nc3ccccc3)n2)cc1", "growth": "94.3%"}, {"smiles": "O=S(=O)(NCCCNc1nccc(-c2[nH]c(-c3ccccc3)nc2-c2ccc(Cl)c(O)c2)n1)c1cccc2ccccc12", "growth": "43.4%"}, {"smiles": "NC(N)=Nc1ccc(Oc2cccc(NC(N)=Nc3ccc(I)cc3F)c2)cc1", "growth": "73.2%"}, {"smiles": "CCCC(=O)NC(c1cccnc1)c1cc(C(C)(C)C)c2cccnc2c1O", "note": "(stereo not given)", "growth": "37.4%"}, {"smiles": "C=C(C=O)[C@@H]1CC[C@]2(COC(C)=O)CC[C@]3(C)C(CC[C@@H]4[C@@]5(C)CC[C@H](OC(C)=O)C(C)(C)[C@@H]5CC[C@]43C)[C@@H]12", "note": "(stereo not given in full)", "growth": "32.1%"}, {"smiles": "Cc1cc2ncc(-c3cc4ccccc4c(N4CCN(C)CC4)n3)nc2cc1C", "growth": "56.1%"}, {"smiles": "Nn1c(N/N=C/c2nc3ccccc3s2)n[nH]c1=S", "growth": "51.5%"}, {"smiles": "N#Cc1c(-c2cccs2)cc(-c2cnccn2)nc1SCC(=O)Nc1ccc(Br)cc1", "growth": "50.6%"}, {"smiles": "N#C/C(=C\\c1ccc(-c2ccc(Cl)cc2Cl)o1)c1ccc(F)cc1", "growth": "77.6%"}, {"smiles": "COC[C@]12CCC(C)(C)C[C@H]1C1=CC[C@@H]3[C@@]4(C)CCCNC(C)(C)[C@@H]4CC[C@@]3(C)[C@]1(C)CC2", "growth": "12%"}, {"smiles": "NC(N)=Nc1ccc(Oc2cccc(Nc3ccc(Cl)c(C(F)(F)F)c3)c2)cn1", "growth": "20.3%"}, {"smiles": "Cc1ccc(-c2nnc(SCc3ccc(O)c4ncccc34)n2-c2ccccc2)cc1", "growth": "-5.25% (active)"}, {"smiles": "CNc1ncc2cc(-c3ccc(-c4ncccc4F)cc3Cl)c(=O)n(CC3OCC(N)CO3)c2n1", "note": "(stereo not given)", "growth": "24%"}, {"smiles": "Cc1ccc(CSc2nc(-c3ccc(Cl)cc3)c(C#N)c(N3CCNCC3)n2)cc1", "growth": "68.5%"}, {"smiles": "C/C(=N\\O)[C@H]1C[C@]23CC[C@]4(C)[C@H](CC[C@@H]5[C@@]6(C)CC/C(=N/O)C(C)(C)[C@@H]6CC[C@]54C)[C@H]2[C@H](C)C1(C)OC3", "growth": "72%"}, {"smiles": "Cn1ccnc1C(=O)/C=C/c1ccc(CNC(=O)c2ccc(S(F)(F)(F)(F)F)cc2)cc1", "growth": "57.6%"}]}]}
